Bioassay records (PubChem)
Rows were chosen to be rich in hits. Some 4.1% of all compounds tested hit in one or more screens of this group.
hgDAF-12 ag: activates the H. glycines DAF-12 receptor ligand-binding domain; HEK293 GAL4-hgDAF12 UAS-luciferase reporter, agonist luminescence; normalized to butyrate control; activation, % at 6.8 µM; 370,000 tested, 1.8% active; AID 687014;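 active = activation above a cutoff set at the mean of all screened compounds plus 3 SD, cut at about 10% in these data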
DAX1 inh-1: inhibits human nuclear receptor DAX1; P51843; HEK293 Gal4-DAX1 luciferase reporter, luminescence; inhibition, % at 6.75 µM; 340,000 tested, 0.99% active; AID 504766;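 active = inhibition above the mean over all tested compounds plus 3 SD, cut at about 4.2% in these data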;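 note: inhibition shows as a rise in luminescence from relieved DAX1 repression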
Target sequence (P51843 207-470 limits assumed): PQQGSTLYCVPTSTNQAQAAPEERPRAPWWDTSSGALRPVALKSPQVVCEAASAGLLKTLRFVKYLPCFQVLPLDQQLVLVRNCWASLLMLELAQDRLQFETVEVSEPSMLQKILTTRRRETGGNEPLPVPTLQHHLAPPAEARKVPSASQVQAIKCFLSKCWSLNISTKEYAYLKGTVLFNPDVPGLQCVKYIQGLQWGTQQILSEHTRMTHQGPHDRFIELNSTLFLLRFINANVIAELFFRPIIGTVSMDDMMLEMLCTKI
ssDAF-12 act: activates DAF-12 receptor from parasite S. stercoralis; HEK293 ssDAF-12/GRIP1 lit1-tk-luc reporter, luminescence; % of 3 µM dafachronic acid response; activation, % at 6.8 µM; 370,000 tested, 1% active; AID 652126;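 active = activation above the mean over all tested compounds plus 3 SD, cut at about 0.9% in these data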
DAX1 inh-2: blocks DAX1 repression of SF-1 activated StAR promoter | 370,000 tested, 1.1% active | HEK293T StAR-luciferase reporter, SF-1/DAX-1 repression relief | inhibition, % at 6.8 µM;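 active = inhibition above the mean over all tested compounds plus 3 SD, cut at about 3.6% in these data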;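 note: higher inhibition means more luminescence from relief of DAX-1 repression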
hcDAF12 agonist: activators of H. contortus DAF-12 nuclear receptor; 370,000 tested, 1.4% active; activation, % at 6.8 µM; HEK293 hcDAF-12 lit1-tk-luc reporter, luminescence; 0% DMSO, 100% Δ7-dafachronic acid;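 active = activation above the mean of all tested compounds plus 3 SD, cut at about 5.5% in these data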
Numbers stand for hits; . = inactive; / = no result shown.

SMILES	hgDAF-12 ag	DAX1 inh-1	ssDAF-12 act	DAX1 inh-2	hcDAF12 agonist
Cc1c(-n2c(O)c(C3=c4ccccc4=NC3=O)sc2=S)c(=O)n(-c2ccccc2)n1C	.	.	.	.	5.6
O=C(O)c1cc(Br)ccn1	.	.	.	.	.
Cc1ccsc1CNC(=O)C1(C)CCCN1CC(C)C (centres undefined)	.	/	.	.	.
CN1Cc2nnn(Cc3ccccc3)c2-c2cc(F)ccc2S1(=O)=O	.	/	.	.	.
COc1cc2ccccc2nn1	.	.	.	.	.
O=C(Nc1cccc(-c2ccc(N3CCOCC3)nn2)c1)c1ccc([N+](=O)[O-])cc1	.	.	.	.	.
CNS(=O)(=O)c1cn(CC(=O)NCc2cccc(OC)c2)cc1S(=O)(=O)NC	.	.	.	.	5.8
CCOC(=O)[C@]12CCCC=C1N(Cc1ccc(OC)cc1)C(=O)[C@@H]2CC(=O)NCCCOC	.	/	.	.	.
CC/C(=N\NC(=O)c1ccc(N(C)C)cc1)c1ccccc1	.	.	.	.	.
O=c1[nH]c(SCc2ccc(Cl)cc2)nc2ccccc12	.	.	.	.	.
O=C(N/N=C/c1ccc(-c2cccc([N+](=O)[O-])c2)o1)c1cccs1	.	.	1.8	.	5.7
CCOc1ccc2nc(SCC(=O)c3cccs3)sc2c1	12	.	.	.	.
NS(=O)(=O)c1ccc(CCNC(=O)CSc2nc3c(sc(=S)n3-c3ccccc3)c(=O)[nH]2)cc1	.	.	.	.	.
COc1cc(Nc2cc(C)nc3ncnn23)cc(OC)c1OC	.	5.5	.	.	.
COc1cccc(CC2(CO)CCCN(C(=O)c3cc[n+]([O-])cc3)C2)c1 (centres undefined)	.	5.1	.	.	.
O=C(CN1CCCCCC1)Nc1cccc(NC(=O)CN2CCCCCC2)c1	.	4.5	.	.	.
O=C(O)c1ccc(/C=N/N2CCN(c3ccccc3)CC2)cc1	.	5.4	.	.	.
CC(/C=C/C(=O)c1ccc(C)cc1)=C\c1ccccc1	.	5.3	.	.	.
Cc1cccc(C)c1NC(=O)CNC(=O)CCC(=O)N1CCOCC1	.	.	.	3.7	.
O=c1c2ccccc2nnn1CSc1nc2ccccc2[nH]1	11	.	.	.	.
Cc1noc(C(=O)Nc2ccc(F)cc2F)c1Cl	.	4.2	.	.	.
CN(Cc1ccccc1)C(=O)CN1C(=O)NC2(CCCC2)C1=O	.	.	.	.	.
CC(C)CN(C(=O)COC(=O)CCc1nc2ccccc2s1)c1c(N)n(Cc2ccccc2)c(=O)[nH]c1=O	.	.	.	3.7	.
COc1ccc2c(c1)CC/C(=C/c1ccncc1)C2=O	/	.	/	/	/
CC(C)c1ccc(NC(=O)COC(=O)Cn2cnc3c2c(=O)n(C)c(=O)n3C)cc1	.	.	.	.	.
SMILES	hgDAF-12 ag	DAX1 inh-1	ssDAF-12 act	DAX1 inh-2	hcDAF12 agonist
COc1ccc(Cl)cc1NC(=S)N1CC(C)OC(C)C1 (centres undefined)	.	.	.	.	.
CN(Cc1ccc2c(c1)OCCO2)C(=O)CN1C(=O)NC2(CCCCC2)C1=O	.	.	.	.	.
O=C(CCc1nnc2ccc(NCc3ccco3)nn12)Nc1cccc(F)c1	.	.	.	.	.
CCCCCCCCN1C(=O)[C@@H](CC(=O)NCCC(C)C)C[C@@]2(C(=O)OC)C1=C[C@H](C(C)C)O[C@@H]2C1CC1	.	/	.	.	.
COc1cc(/C=N/N=C(/N)c2nonc2N)cc(Br)c1OCc1ccccc1C	.	.	.	.	.
CC(C)(C)CC(=O)Nc1cccc(-c2cn3cccnc3n2)c1	11	.	.	.	.
C[C@H](NC(=O)c1ccco1)C(=O)Nc1cccc([N+](=O)[O-])c1	.	5.3	.	.	.
O=C(CCc1ccccc1)NNC(=O)c1ccccc1C(=O)O	.	.	.	.	.
COc1cc2c(cc1OC)C(SC)=NC1(CCCC1)C2	.	.	.	.	.
CCc1nc2ccc(C(=O)NCc3ccc4c(c3)OCO4)cn2c1N(C)CCC(C)C	.	/	.	.	.
CCN(c1ccc(NC(=O)COC(=O)c2ccc3ccccc3n2)cc1)C(C)C	.	.	0.9	.	.
CCS(=O)(=O)N1CCN(Cc2ccccc2OC)CC1	.	.	1.2	.	.
O=C(NCCN1CCCCC1)Nc1ccc([N+](=O)[O-])cc1	.	8.7	.	.	.
